Compound activity deposited in PubChem by National Center for Advancing Translational Sciences (NCATS).
TGFb inhibitor – blocks TGF-b signaling. HepG2 CAGA-GFP TGF-b/SMAD3 reporter, GFP fluorescence, 18 h; TGF-beta stimulated, 500 pg/mL final. Potency, µM (titrated, usually from 46.1 µM), for inactives: at the highest dose activity, negative = inhibition, most hits filed as inhibitors. 410,000 compounds, 1.2% hits. AID 588855; also: % is scaled to controls: 0 for no effect and ±100 for the full control effect; nearly all actives have a fitted effect of over 65% in size
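Read-out: total well GFP (ex488/em500-530) summed from mean per-cell fluorescence. Cells: HEPG2 CAGA-GFP, 1% FBS DMEM, 18 h at 37 degrees C with 500 pg/mL final TGF-beta. Unstimulated wells served as the full-inhibition control; stimulated DMSO wells = 0%.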
ATXN2 expr inh – reduces ATXN2 reporter expression in HEK-293 cells; Potency, µM (series often up to 57 µM), inactives show top-dose activity change, negative = inhibition, usual class: inhibitors; AID 1745845; 360,000 compounds, 0.72% hits; HEK-293 ATXN2-luciferase reporter, luminescence, 24 h; also: % is scaled to controls: 0 for no effect and ±100 for the full control effect; nearly all actives have a fitted effect of over 55% in size
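ATXN2-luciferase reporter cells (luciferase flanked by upstream and downstream ATXN2 gene portions) were treated 24 h at 37 °C with compounds at up to 57 uM. SteadyGlo luminescence gave expression; GF-AFC fluorescence gave viability.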
HT1080 IDH1KD tx – HT-1080 IDH1 knockdown cell toxicity (counter line). HT-1080 IDH1 knockdown viability, ATP luminescence, 48 h. Potency, µM (doses to about 46.1 µM), for inactives: at the top dose activity, negative = toxicity, most hits filed as cytotoxic. 360,000 compounds, 2% hits;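 also: 0% = DMSO wells and -100% = cell-free medium wells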
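CellTiter-Glo luminescence after 48 h compound exposure at 37 degrees C of IDH1-knockdown HT-1080 cells in 5% FBS RPMI. %Activity scaled between DMSO wells and cell-free media wells, with curves fitted and assigned curve classes.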
HepG2 tox-1 – kills HepG2 cells in TGF-b inhibitor counter-screen. Potency, µM (series often up to 46.1 µM), for inactives: top-dose activity change, negative = cytotoxicity, actives largely listed as cytotoxic. HepG2 CAGA-GFP viability, ATP luminescence, 18 h. 410,000 compounds, 0.76% hits
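CellTiter-Glo luminescence gave cytotoxicity after 18 hours at 37 degrees C. The cells were HepG2 CAGA-GFP in 1% FBS DMEM, stimulated with 500 pg/mL TGF-beta after compound addition. %Activity was normalised to no-cell wells (complete cell-killing) and DMSO (no toxicity), and curves were fitted and classified.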
HT1080NT lethal – kills 2HG-producing HT-1080-NT fibrosarcoma cells; HT-1080-NT fibrosarcoma viability, CellTiter-Glo ATP luminescence, 48 h; Potency, µM (titrated, usually from 46.1 µM), for the others: at the top dose activity, negative = less viability, actives largely listed as cytotoxic; 360,000 compounds, 1.6% hits; AID 686970;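 also: NT is the 2HG producing partner of a matched IDH1 knockdown line; 0% = DMSO-treated cells and -100% = media-only wells without cells; nearly all actives have a fitted effect of over 55% in size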
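750 cells/well, RPMI + 5% FBS; 2 h settle, compound pin-transfer, 48 h at 37 degrees C. CellTiter-Glo 10 min RT, luminescence. Normalized to DMSO and media-only wells.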
ATXN viability – reduces viability in counter-screen for ATXN expression inhibitors. S2 cells (HEK-293 line with an ATXN2-luciferase reporter) viability, CellTiter-Fluor protease fluorescence, 24 h. Potency, µM (doses to about 56.7 µM), most hits filed as cytotoxic. 400,000 compounds, 0.49% hits; also: nearly all actives have a fitted effect of over 40% in size
TGFb confirm – TGF-b pathway inhibition, cherry-pick retest; shares compounds with TGFb inhibitor; HepG2 CAGA-GFP TGF-b reporter, GFP fluorescence, 18 h; cells stimulated with TGF-beta, 500 pg/mL; Potency, µM (series often up to 46.1 µM), without a hit: at the top dose activity, negative = inhibition, most hits filed as inhibitors; 1,600 compounds, 63% hits; AID 720534; also: % is scaled to controls: 0 for no effect and ±100 for the full control effect; nearly all actives have a fitted effect of over 65% in size
HepG2 tox-2 – toxic to HepG2 cells in TGF-b counterscreen; shares compounds with TGFb inhibitor; 1,600 compounds, 27% hits; HepG2 CAGA-GFP viability, ATP luminescence, 18 h; cells stimulated with TGF-beta, 500 pg/mL; AID 720535; Potency, µM (doses to about 46.1 µM), inactives show at the top dose activity, negative = cytotoxicity, actives largely listed as inhibitors; also: % is scaled to controls: 0 for no effect and ±100 for the full control effect; nearly all actives have a fitted effect of over 70% in size
CCL64 TGFb inh – orthogonal confirmation of TGF-b inhibitors in CCL64 cells; shares compounds with TGFb inhibitor; CCL64 CAGA-GFP reporter, TGF-b stimulated, GFP fluorescence, 18 h; Potency, µM (series often up to 46.1 µM), for the others: top-dose activity, negative = inhibition, actives largely listed as inhibitors; 1,600 compounds, 41% hits; AID 720536; also: nearly all actives have a fitted effect of over 65% in size
TGFb COP inh – TGF-b inhibition validated with COP promoter; shares compounds with TGFb inhibitor; HepG2 COP-GFP TGF-b reporter, GFP fluorescence, 18 h; cells stimulated by added recombinant TGF-beta; Potency, µM (top dose mostly 46.1 µM), inactives show top-dose activity, negative = inhibition, actives largely listed as inhibitors; 1,600 compounds, 3% hits; also: nearly all actives have a fitted effect of over 70% in size
* marks the source's active call; other numbers are inactive results; i = inactive; ? = inconclusive; . = no result given; ! = not active in a repeat; [ ] = remark or other dose. Compounds with a hit are over-represented: about 3.8% of the library has one in this group of screens. Calls follow the shape of the dose curve; as a rule, active = well fitted curve in the direction sought with a large enough effect; inconclusive = small, poorly fitted or top-dose-only effect, or another doubt; inactive = no such curve, though single readings can be large; an effect the other way counts as inactive or inconclusive. Potency is read from the fitted curve at half-maximal effect.

SMILES | TGFb inhibitor | ATXN2 expr inh | HT1080 IDH1KD tx | HepG2 tox-1 | HT1080NT lethal | ATXN viability | TGFb confirm | HepG2 tox-2 | CCL64 TGFb inh | TGFb COP inh
Nc1nc(N)c2c(ccc3c2ccn3Cc2cccc([N+](=O)[O-])c2)n1 | 3.55µM* | ? | 0.146µM* | -97.7% | 0.0184µM* | ? | 4.61µM* | 0.291µM* | ? | 13µM*
Cc1ccc(CNc2ccc3c(c2)ncn3C)cc1 | -1.2% | 52.6% | 0.0% | -0.6% | 6.7% | i | . | . | . | .
O=C(Nn1c(SCc2ccc(F)cc2)nc2ccsc2c1=O)c1ccccc1 | 11.2µM* | 8.3% | -2.3% | -2.2% | -2.4% | i | 16.4µM* | ? | ? | 53.1%
CN1CCN(S(=O)(=O)c2ccc(Sc3nc4ccccc4[nH]3)c3nsnc23)CC1 | 10µM* | 7.8% | 11.9% | 1.0% | 12.6% | i | -19.5% | 5.8% | 6.1% | 8.8%
COc1cccc(NC(=O)C/C(C)=N/NC(=O)c2ccccc2Cl)c1 | -20.3% | . | -27.4% | -29.1% | -2.7% | i | . | . | . | .
FC(F)(F)c1cnc(-c2cc3c(c(OCC4CCCO4)c2)OCCN(Cc2cccn2-c2nccs2)C3)c(Cl)c1 (stereo not given) | . | . | . | . | . | i | . | . | . | .
COc1cccc(CNS(=O)(=O)c2ccc(N3CCCCS3(=O)=O)cc2)c1 | ? | -18.8% | . | -21.1% | . | i | . | . | . | .
Cc1ccc(S(=O)(=O)NC(Cc2ccccc2)C(=O)NN)cc1 (stereo not given) | 13.3% | 1.0% | 0.4% | 5.1% | 10.7% | i | . | . | . | .
COc1cccc(/C=N/Nc2ncnc(Cl)c2N)c1O | 7.08µM* | ? | 4.11µM* | -26.6% | 8.2µM* | 11.2µM* | ? | 11.6µM* | 5.17µM* | 56.9%
COc1ccc(-c2c/c(=N\c3nc(-c4ccccc4)c(C)s3)c3ccccc3o2)cc1O | 8.91µM* | ? | 5.8µM* | -14.5% | 5.8µM* | . | 8.2µM* | ? | 4.11µM* | 36.7%
c1ccc(CNc2nc(NCCc3ccncc3)c3sccc3n2)cc1 | 2.24µM* | 0.0% | ? | -42.6% | ? | ? | 1.46µM* | 7.31µM* | 4.61µM* | 33.8%
Cc1ccc(Nc2nc(N)c([N+](=O)[O-])c(NCCO)n2)cc1C | ? | 8.9% | -1.1% | 9.0% | -17.2% | i | . | . | . | .
CN(C)CCN1C(=O)C(=O)/C(=C(/O)c2ccc(S(=O)(=O)N3CCOCC3)cc2)C1c1ccccc1 (stereo not given) | -2.1% | 6.9% | -21.3%[9.24 µM] | -6.9% | -21.1% | i | . | . | . | .
O=C1CCNc2ccc(-c3ccccc3)cc21 | 19.5% | ? | -0.1% | -5.2% | -1.1% | i | . | . | . | .
O=C(c1ccc(F)cc1)N1CCC[C@H](c2nc(-c3ccc(F)cc3)no2)C1 | . | 15.8% | . | . | . | . | . | . | . | .
COc1ccc(OC)c(C2CC(=O)c3c([nH]c(C(=O)OCC4CCCO4)c3C)C2)c1 (stereo not given) | -2.3% | -22.5% | -15.4% | -8.3% | -11.0% | ? | . | . | . | .
COc1ccc(N2CCCC2)c(NC(=O)c2ccc([N+](=O)[O-])o2)c1 | 5.62µM* | -38.7% | -11.8% | -41.0% | -17.3% | ? | ? | ? | ? | 8.9%
COC(=O)CC1c2cc(OC)c(OC)cc2CCN1C(=O)Nc1ccc(C)cc1Cl (stereo not given) | -13.2% | . | . | -0.9% | . | . | . | . | . | .
C=CC[C@@H](CC(=O)N[C@H](CO)Cc1ccccc1)C(=O)N[C@H](COC(=O)[C@@H](CC=C)CC(=O)OC(C)(C)C)Cc1c[nH]c2ccccc12 | ? | ? | ? | -29.9% | ? | ? | . | . | . | .
COc1cccc(/C=C/c2nc3ccccc3nc2/C=C/c2cccc(OC)c2OC)c1OC | 25.0% | . | . | -18.5% | . | . | . | . | . | .
CCCCOC(=O)Nc1ccc(S(=O)(=O)Nc2ccc([N+](=O)[O-])cc2)cc1 | 7.94µM* | 12.6% | -2.0% | -9.3% | 10.8% | i | ? | -5.9% | -13.7% | -8.8%
COCCn1c(SCc2nc3scc(-c4ccc(Cl)cc4)c3c(=O)[nH]2)nnc1-c1cccc(C)c1 | 10µM* | -23.1% | -5.6% | -25.3% | -28.3% | ? | 13µM* | ? | ? | 32.3%
Cc1ccccc1Cn1ccc(NC(=O)c2cnn3c2NC(c2ccccc2)CC3C(F)(F)F)n1 (stereo not given) | 7.94µM* | -0.8% | ? | -39.5% | ? | i | ? | ? | 23.1µM* | 40.4%
OCCCn1c(C(CO)Nc2nc(-c3ccc(Cl)cc3)cs2)nc2ccccc21 (stereo not given) | 17.8µM* | -29.8% | -15.8% | -28.9% | -13.4% | i | 14.6µM* | -28.6% | ? | 10.1%
O=C(c1ccc([N+](=O)[O-])s1)N1CCc2ccccc2C1 | ? | -28.7% | -21.5% | -53.0% | -26.5% | ? | 23.1µM* | ? | ? | 4.1%
Cc1ccc(SC[C@H](C)CN2CC[C@H](C(C)(C)C)CCC2=O)cc1 | 10µM* | -19.4% | -14.3% | 11.2µM*! | -2.0% | i | ? | ? | 20.6µM* | 26.9%
CCc1ccc(-c2cc(C)no2)cc1S(=O)(=O)N1CCCN(Cc2ccc(F)cc2)C1 | 10µM* | -38.7% | ? | -65.6% | 23.1µM* | i | ? | ? | ? | 67.0%
